Data: paper PMC12431657, “Discovery and mechanistic insights of dibenzoylmethane as a broad spectrum inhibitor of coronavirus” (PLOS Pathogens, 2025)
About 60 (2%) of roughly 3,300 compounds showed an effect of 50% or more. For the sample, strong results were picked, then their nearest neighbours and some compounds at random.

Tested on: HCoV-OC43
Set-up: species or system RD; HTS, protection from HCoV-OC43 induced cell death, luminescent cell viability (CellCounting-Lite 2.0), inhibition rate
Settings: 24 h post infection, 1 h compound pre-incubation; 10 µM; inhibitor

Row | Structure (SMILES) | OC43 Inhibition rate [%]
1 | COc1ccc(-c2oc3c(CC=C(C)C)c(O[C@@H]4O[C@H](CO)[C@@H](O)[C@H](O)[C@H]4O)cc(O)c3c(=O)c2O[C@@H]2O[C@@H](C)[C@H](O)[C@@H](O)[C@H]2O[C@@H]2OC[C@@H](O)[C@H](O)[C@H]2O)cc1 [Epimedin B] | 1
2 | Nc1ncnc2c1ncn2[C@@H]1C[C@H](CO)[C@@H](O)[C@H]1O [Aristeromycin] | 53.9
3 | CC(C)=CCc1c(O)cc(O)c2c(=O)c(O[C@@H]3O[C@@H](C)[C@H](O)[C@@H](O)[C@H]3O)c(-c3ccc(O)cc3)oc12 [IKarisoside A] | 14.9
4 | Cn1cnc2c(ncn2[C@@H]2O[C@H](CO)[C@@H](O)[C@H]2O)c1=O [1-Methylinosine] | 0.1
5 | C[C@@H]1C/C=C/C=C/C=C/C=C/[C@H](O[C@@H]2O[C@H](C)[C@@H](O)[C@H](N)[C@@H]2O)C[C@@H]2O[C@](O)(C[C@@H](O)C[C@H]3O[C@@H]3/C=C/C(=O)O1)C[C@H](O)[C@H]2C(=O)O [Natamycin] | -0.1
6 | C=C1[C@@H](C)[C@H]2[C@H](Cc3ccccc3)NC(=O)[C@]23OC(=O)/C=C/[C@H](O)CCC[C@@H](C)C/C=C/[C@H]3[C@@H]1O [Cytochalasin B] | 63
7 | Nc1ncnc2c1ncn2[C@@H]1O[C@H](CO)C[C@H]1O [Cordycepin] | -0.3
8 | CC(C)=CCc1c(O)ccc(-c2coc3cc(O)cc(O)c3c2=O)c1O [Licoisoflavone A] | 59.7
9 | CC(C)=CCc1cc(-c2coc3cc(O)cc(O)c3c2=O)cc(O)c1O [Glycyrrhisoflavone] | 2.1
10 | CC(C)=CCc1c(O)cc(O)c2c(=O)cc(-c3ccc(O)cc3)oc12 [Licoflavone C] | 7.3
11 | CC(C)=CCc1c(O)cc(O)c2c(=O)c(-c3ccc(O)cc3)coc12 [Lupiwighteone] | 63.3
12 | O=C(O)c1ccccc1 [Benzoic acid] | -0.2
13 | CC(C)=CCc1c(-c2ccc(O)cc2O)oc2c(CC=C(C)C)c(O)cc(O)c2c1=O [Mulberrin] | 51.7
14 | CC(=O)O[C@@]12CO[C@@H]1C[C@H](O)[C@@]1(C)C(=O)[C@H](O)C3=C(C)[C@@H](OC(=O)[C@H](O)[C@@H](NC(=O)c4ccccc4)c4ccccc4)C[C@@](O)([C@@H](OC(=O)c4ccccc4)[C@H]21)C3(C)C [10-Deacetyltaxol] | 0.2
15 | CC(=O)c1cc2c(CO)cc(O)cc2oc1=O [Armillarisin A] | -0.4
